Assay results published in the supplement of paper PMC11634586.
Counter-ions that a name gives are not always drawn. A number with no mark means an inactive call.

tested on: NCI-H1688; assay: inhibition of cell viability relative to untreated control (fraction); higher = stronger growth inhibition, active = 0.5 or more; details: 30 µM; 24 h
Protocol: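 Natural product library (TargetMol, 640 compounds) screened on NCI-H1688 SCLC cells at 30 µM for 24 h; viability by CCK-8 absorbance at 450 nm, normalised to untreated control and expressed as inhibition rate (fraction). Compounds with >50% reduction in viability were selected as hits.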

Compared with `C[C@]12CC[C@H](O)CC1=CC[C@@H]1[C@@H]2CC[C@]2(C)C(=O)CC[C@@H]12` [Dehydroepiandrosterone], `C[C@]12CCC(=O)C=C1CC[C@@H]1[C@@H]2CC[C@@]2(C)[C@H]1CC[C@]2(C)O` [17-Methyltestosterone] is higher in “inhibition of cell viability” value: 0.0365 for the first, 0.403 for the second.

Compared with `CN1[C@@H]2CC[C@H]1C[C@@H](OC(=O)C(CO)c1ccccc1)C2` (stereo not given in full) [Atropine], `CN1[C@H]2C[C@H](OC(=O)[C@H](CO)c3ccccc3)C[C@@H]1[C@@H](O)C2` [Anisodamine] is higher in “inhibition of cell viability” value: -0.146 for the first, 0.2 for the second.

First: C=C[C@@H]1C2=CCOC(=O)C2=CO[C@H]1O[C@@H]1O[C@H](CO)[C@@H](O)[C@H](O)[C@H]1O [Gentiopicrin]
Second: N#C[C@H](O[C@@H]1O[C@H](C(=O)O)[C@@H](O)[C@H](O)[C@H]1O)c1ccccc1 [Laetrile]
The “inhibition of cell viability” value of the first is lower: -0.0346 for the first, 0.0291 for the second.

First: O=C1CCC[C@@H]2[C@H]3CCCN4CCC[C@@H](CN12)[C@@H]34 [(+)-Matrine]
Second: O=C1C=CC[C@@H]2[C@H]3CCCN4CCC[C@@H](CN12)[C@@H]34 [Sophocarpine]
The “inhibition of cell viability” value of the first is higher: 0.176 for the first, -0.484 for the second.

Going from `CC(=O)OC12COC1CC(O)C1(C)C(=O)C(O)C3=C(C)C(O)CC(O)(C(OC(=O)c4ccccc4)C21)C3(C)C` (stereo not given) [10-Deacetylbaccatin III] to `CCN1C[C@]2(COC)[C@H](O)C[C@H](OC)[C@@]34[C@@H]5C[C@@]6(O)[C@H](OC(=O)c7ccccc7)[C@@H]5[C@@](OC(C)=O)([C@@H]([C@H](OC)[C@H]23)[C@@H]14)[C@@H](O)[C@@H]6OC` [Aconitine], the “inhibition of cell viability” value falls from 0.454 to -0.116.

First: CCC(=O)O[C@H]1CC[C@H]2[C@@H]3CCC4=CC(=O)CC[C@]4(C)[C@H]3CC[C@]12C [Testosterone propionate]
Second: CCC(=O)O[C@H]1CC[C@H]2[C@@H]3CC[C@H]4CC(=O)[C@H](C)C[C@]4(C)[C@H]3CC[C@]12C [Drostanolone Propionate]
The “inhibition of cell viability” value of the first is lower: -0.173 for the first, 0.313 for the second.

Compared with `COC1=C[C@@H]2[C@@H]3Cc4ccc(OC)c(O)c4[C@]2(CCN3C)CC1=O` [Sinomenine], `CNC(=O)Oc1ccc2c(c1)[C@]1(C)CCN(C)[C@@H]1N2C` [Physostigmine Salicylate] is higher in “inhibition of cell viability” value: -0.13 for the first, 0.126 for the second.

Compared with `C=CCCCCCCCCC(=O)O[C@H]1CC[C@H]2[C@@H]3CCC4=CC(=O)C=C[C@]4(C)[C@H]3CC[C@]12C` [Boldenone Undecylenate], `C[C@H]1CC(=O)C[C@@H]2CC[C@H]3[C@@H]4CC[C@H](O)[C@@]4(C)CC[C@@H]3[C@]21C` [Mesterolone] is higher in “inhibition of cell viability” value: -0.203 for the first, 0.237 for the second.

Compared with `O=C(O)C1C2CCC(O2)C1C(=O)O` (stereo not given) [Sodium Demethylcantharidate], `CC(=O)[C@]1(O)CC[C@@]2(O)[C@]1(C)[C@H](OC(=O)/C=C(\C)C(C)C)C[C@@H]1[C@@]3(C)CC[C@H](O)CC3=CC[C@]12O` [Caudatin] is lower in “inhibition of cell viability” value: 0.314 for the first, 0.161 for the second.

Going from `C=C[C@H]1CN2CC[C@H]1C[C@@H]2[C@@H](O)c1ccnc2ccccc12` [Cinchonine] to `C=C[C@H]1CN2CC[C@H]1C[C@H]2[C@H](O)c1ccnc2ccccc12` [Cinchonidine], the “inhibition of cell viability” value rises from -0.188 to -0.042.

First: C#C[C@]1(O)CC[C@H]2[C@@H]3CCC4=CC(=O)CC[C@]4(C)[C@H]3CC[C@@]21C [Ethisterone]
Second: C[C@@H]1CC[C@H]2[C@@H](C)C(=O)O[C@@H]3O[C@@]4(C)CC[C@@H]1[C@]32OO4 [Artemisinin]
The “inhibition of cell viability” value of the first is higher: 0.178 for the first, 0.118 for the second.

First: CCC1=CC2CN3CCc4c([nH]c5ccccc45)C(C(=O)OC)(C2)C13 (stereo not given) [Catharanthine sulfate]
Second: COc1ccc2c3c([nH]c2c1)C(C)=NCC3 [Harmaline]
The “inhibition of cell viability” value of the first is higher: 0.191 for the first, -0.11 for the second.

First: c1cc2c(cc1[C@H]1OC[C@H]3[C@@H]1CO[C@@H]3c1ccc3c(c1)OCO3)OCO2 [Sesamin]
Second: COc1ccc(Cc2nccc3cc(OC)c(OC)cc23)cc1OC [Papaverine hydrochloride]
The “inhibition of cell viability” value of the first is lower: -0.0637 for the first, 0.205 for the second.

Compared with `COc1cc(OC)c(OC)cc1C=O` [Asarylaldehyde], `CCCCCCCCC(=O)NCc1ccc(O)c(OC)c1` [Nonivamide] is higher in “inhibition of cell viability” value: -0.42 for the first, -0.0291 for the second.

Compared with `NCCc1ccccc1` [Phenethylamine], `Cc1c([C@H](C)[C@@H]2NC[C@@H](C)C[C@H]2O)ccc2c1C[C@H]1[C@H]2CC=C2C[C@@H](O)CC[C@@]21C` [Veratramine] is higher in “inhibition of cell viability” value: -0.183 for the first, 0.262 for the second.

With `O=C1C=CC[C@@H]2[C@H]3CCC[N+]4([O-])CCC[C@@H](CN12)[C@@H]34` (stereo not given in full) [Oxysophocarpine] the “inhibition of cell viability” value was -0.0366.

With `CC1=CC(=O)c2c(O)cccc2C1=O` [Plumbagin] the “inhibition of cell viability” value was 1 (active).
With `C[C@@H]1CC[C@@]2(OC1)O[C@H]1C[C@H]3[C@@H]4CC=C5C[C@@H](O[C@@H]6O[C@H](CO)[C@@H](O[C@@H]7O[C@@H](C)[C@H](O)[C@@H](O)[C@H]7O)[C@H](O)[C@H]6O[C@@H]6O[C@@H](C)[C@H](O)[C@@H](O)[C@H]6O)CC[C@]5(C)[C@H]4CC[C@]3(C)[C@H]1[C@@H]2C` [Dioscin] the “inhibition of cell viability” value was 0.976 (active).
`C[C@@H]1CC[C@@]2(OC1)O[C@H]1[C@@H](O)[C@H]3[C@@H]4CC[C@H]5C[C@@H](O[C@@H]6O[C@H](CO)[C@H](O[C@@H]7O[C@H](CO)[C@@H](O)[C@H](O[C@@H]8OC[C@@H](O)[C@H](O)[C@H]8O)[C@H]7O[C@@H]7O[C@H](CO)[C@H](O)[C@H](O[C@@H]8O[C@H](CO)[C@@H](O)[C@H](O)[C@H]8O)[C@H]7O)[C@H](O)[C@H]6O)[C@H](O)C[C@]5(C)[C@H]4CC[C@]3(C)[C@H]1[C@@H]2C` [Digitonin] was tested, and the “inhibition of cell viability” value was 1.01 (active).
With `COc1cc2c(c(OC)c1OC)-c1ccc(OC)c(=O)cc1[C@@H](NC(C)=O)CC2` [Colchicine] the “inhibition of cell viability” value was 0.84 (active).
For `CNC1CC(N)C(O)C(OC2OC(CO)C(O)C3OC4(OC(C(N)CO)C(O)C(O)C4O)OC23)C1O` (stereo not given) [Hygromycin B], the “inhibition of cell viability” value was 0.829 (active).
In the case of `COc1ccc2c(c1)[nH]c1c(C)nccc12` [Harmine hydrochloride], the “inhibition of cell viability” value is reported as 0.813 (active).
For `COc1cc([C@@H]2c3cc4c(cc3[C@@H](O)[C@H]3COC(=O)[C@H]23)OCO4)cc(OC)c1O` [4'-Demethylepipodophyllotoxin], the “inhibition of cell viability” value was 0.568 (active).
With `CCC1(O)C(=O)OCc2c1cc1n(c2=O)Cc2cc3ccccc3nc2-1` (single isomer, unassigned; (+)) [(+)-Camptothecin] the “inhibition of cell viability” value was 0.979 (active).
`CC(C)[C@]12O[C@H]1[C@@H]1O[C@]13[C@]1(O[C@H]1C[C@H]1C4=C(CC[C@@]13C)C(=O)OC4)[C@@H]2O` [Triptolide (PG490)] was tested, and the “inhibition of cell viability” value was 0.948 (active).
